# Assay results as given in the supplement of paper PMC7724964.
# T1: PPARG 233-505 Hormone_recep (domain begin residue: 233, domain end residue: 505), P37231
# T1 chain: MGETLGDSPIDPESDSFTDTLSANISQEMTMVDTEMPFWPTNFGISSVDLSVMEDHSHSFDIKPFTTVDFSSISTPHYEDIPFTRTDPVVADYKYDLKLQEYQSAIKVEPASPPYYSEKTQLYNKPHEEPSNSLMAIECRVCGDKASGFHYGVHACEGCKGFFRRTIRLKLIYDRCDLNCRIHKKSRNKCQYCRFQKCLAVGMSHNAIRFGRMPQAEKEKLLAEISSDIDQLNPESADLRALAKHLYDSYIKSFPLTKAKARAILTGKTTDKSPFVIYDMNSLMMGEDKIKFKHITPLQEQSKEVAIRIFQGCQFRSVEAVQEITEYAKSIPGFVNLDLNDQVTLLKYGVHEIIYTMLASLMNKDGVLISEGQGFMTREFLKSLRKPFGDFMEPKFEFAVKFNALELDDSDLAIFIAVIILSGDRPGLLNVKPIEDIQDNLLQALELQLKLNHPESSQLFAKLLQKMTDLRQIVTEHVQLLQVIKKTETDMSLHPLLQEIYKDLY
# T2: PLEK 120-231 DEP (domain begin residue: 120, domain end residue: 231), P08567
# T2 chain: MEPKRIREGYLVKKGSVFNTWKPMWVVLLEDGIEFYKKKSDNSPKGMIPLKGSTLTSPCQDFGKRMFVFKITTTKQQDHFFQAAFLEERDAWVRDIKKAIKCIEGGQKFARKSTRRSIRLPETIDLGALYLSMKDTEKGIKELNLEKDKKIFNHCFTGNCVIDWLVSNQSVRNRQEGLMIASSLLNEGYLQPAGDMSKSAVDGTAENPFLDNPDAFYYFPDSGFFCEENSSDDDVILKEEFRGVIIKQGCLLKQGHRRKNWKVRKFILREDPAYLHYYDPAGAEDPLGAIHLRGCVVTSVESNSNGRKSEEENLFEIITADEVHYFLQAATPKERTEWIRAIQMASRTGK
# T3: PDCD6IP 3-392 BRO1 (domain begin residue: 3, domain end residue: 392), Q8WUM4
# T3 chain: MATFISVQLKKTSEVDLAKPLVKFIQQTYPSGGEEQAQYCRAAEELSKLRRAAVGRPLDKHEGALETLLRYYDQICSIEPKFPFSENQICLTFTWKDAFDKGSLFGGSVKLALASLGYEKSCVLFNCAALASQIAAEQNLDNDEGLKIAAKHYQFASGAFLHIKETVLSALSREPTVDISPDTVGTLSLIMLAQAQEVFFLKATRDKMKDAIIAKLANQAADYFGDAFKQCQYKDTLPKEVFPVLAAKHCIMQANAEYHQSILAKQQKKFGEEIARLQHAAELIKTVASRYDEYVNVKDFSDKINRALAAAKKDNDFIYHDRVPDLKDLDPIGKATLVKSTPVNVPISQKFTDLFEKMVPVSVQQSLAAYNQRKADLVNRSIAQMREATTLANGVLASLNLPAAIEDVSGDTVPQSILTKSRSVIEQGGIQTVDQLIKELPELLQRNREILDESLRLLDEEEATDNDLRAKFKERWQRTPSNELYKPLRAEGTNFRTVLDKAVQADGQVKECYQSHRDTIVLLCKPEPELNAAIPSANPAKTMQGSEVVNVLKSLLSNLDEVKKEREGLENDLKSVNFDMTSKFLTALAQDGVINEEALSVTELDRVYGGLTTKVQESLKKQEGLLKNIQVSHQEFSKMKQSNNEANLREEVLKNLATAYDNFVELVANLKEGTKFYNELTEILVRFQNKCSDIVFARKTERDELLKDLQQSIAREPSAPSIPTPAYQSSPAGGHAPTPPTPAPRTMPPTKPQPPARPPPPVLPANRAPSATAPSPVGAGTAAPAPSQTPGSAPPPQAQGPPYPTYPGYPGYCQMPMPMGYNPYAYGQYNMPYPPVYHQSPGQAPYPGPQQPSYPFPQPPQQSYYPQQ
# Target: PDCD6 23-191 EF-hand_5+EF-hand_7 (domain begin residue: 23, domain end residue: 191), O75340
# Experiment: phage ELISA signal ratio (GST-PRM binding over GST background); higher = stronger binding of peptide-phage to the PRM
# Summary of the method: (§1)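 An M13 phage library with randomized hexadecapeptides on the gene-8 major coat protein, each peptide lacking cysteine and flanked by glycine, was selected for five rounds against human peptide recognition domains fused to the C-terminus of glutathione S-transferase (GST) and expressed in 96-well plates. Approximately 48 clones from rounds 4 and 5 went to phage ELISA. The reported value is the ELISA signal on the GST-domain fusion over the signal on GST alone, and positive clones were sequenced.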
# Sequence of PDCD6 23-191 EF-hand_5+EF-hand_7 (domain begin residue: 23, domain end residue: 191), O75340 (O75340 whole entry): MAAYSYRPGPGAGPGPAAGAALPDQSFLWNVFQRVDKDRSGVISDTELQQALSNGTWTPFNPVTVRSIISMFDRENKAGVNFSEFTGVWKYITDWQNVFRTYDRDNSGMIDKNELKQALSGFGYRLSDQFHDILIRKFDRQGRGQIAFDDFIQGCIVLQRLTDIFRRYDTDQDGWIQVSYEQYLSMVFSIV
row,Binder,phage ELISA signal ratio
1,YPYGWQQWVWESEQVQ,27.1
2,DIPPESYGWAPWVWQV,35.3
3,IVALESPYGWQDWVTT,28.1
4,ADYPFEVWQAWVFEEV,36.3
5,EPLNYGWEGWLLDGWS,28.8
6,VEQFPYGWADWVHEIV,31.3
7,QTDYAYGFYPFIEQHF,32.3
8,FQEVTMYGWRPEYLSD,27.7
9,QNGTPMPGWAPWVLEV,34.1
10,ASGEHAVGWQDWVWIS,31.1
11,EEMQQLGPFYGWQDWV,30.5
12,YPEFAHYGFADWIYAS,30.4
13,LQVEYGWAEWTWIGAD,27.2
14,WADWVFQENEKWDLFV,29.1
15,VPVYGWDPGLWDGHAL,35.1
16,DSHYGWAEWVLQGPVA,35.1
17,YGWDWEFLEGLQYGKV,32.4
18,VSYGWAHWTMEQGEDA,28.1
19,YGWDPFLENISWSWQA,33.4
20,AAQYGWQDWVMVPESM,32.8

# Target: PLEK2 238-353 PH (domain begin residue: 238, domain end residue: 353)
# Experiment: as above
# Summary of the method: as §1
row,Binder,phage ELISA signal ratio
1,DHWDAFYTWQKQNYLD,36.8
2,EDVELLNKHWYDWAQV,25
3,QNDGMDKAWVFWHEPT,20.8
4,MNEHWTEWYWQSQNFV,20.4
5,DINVTSDMNQHWMQWS,33.1
6,SIKHWEQFYASQPPQI,16.2
7,DGKHWADFYSAFPMLA,31.8
8,LNDHWVAWHLMKNEIQ,14.3
9,DQVLKWNEHWHEWLQA,26.3
10,GPEMWNLHWQDWYNEV,28.3
11,WEDWTYWNDHLHLSPE,8.15
12,DFNAHWLEWHAQHVAL,28.5
13,MHSELNWWEAMQWDSW,4.7
14,MSGITDWWENPAYWSW,3.86
15,TLTATDWWEEWNWGEN,20.9

# Target: T1, PPARG 233-505 Hormone_recep (domain …
# Experiment: as above
# Summary of the method: as §1
row,Binder,phage ELISA signal ratio
1,PSEDVSWWWQQHLMDI,17.6
2,AEEHSMSLMSLLLAPS,5.77
3,QDLESWWWSEHLSNIM,14.3
4,MNHAQIQSPLLWSLLW,11.6

# Target: PIKFYVE 347-450 DEP (domain begin residue: 347, domain end residue: 450), Q9Y2I7
# Experiment: as above
# Summary of the method: as §1
# Sequence of PIKFYVE 347-450 DEP (domain begin residue: 347, domain end residue: 450), Q9Y2I7 (Q9Y2I7 whole entry): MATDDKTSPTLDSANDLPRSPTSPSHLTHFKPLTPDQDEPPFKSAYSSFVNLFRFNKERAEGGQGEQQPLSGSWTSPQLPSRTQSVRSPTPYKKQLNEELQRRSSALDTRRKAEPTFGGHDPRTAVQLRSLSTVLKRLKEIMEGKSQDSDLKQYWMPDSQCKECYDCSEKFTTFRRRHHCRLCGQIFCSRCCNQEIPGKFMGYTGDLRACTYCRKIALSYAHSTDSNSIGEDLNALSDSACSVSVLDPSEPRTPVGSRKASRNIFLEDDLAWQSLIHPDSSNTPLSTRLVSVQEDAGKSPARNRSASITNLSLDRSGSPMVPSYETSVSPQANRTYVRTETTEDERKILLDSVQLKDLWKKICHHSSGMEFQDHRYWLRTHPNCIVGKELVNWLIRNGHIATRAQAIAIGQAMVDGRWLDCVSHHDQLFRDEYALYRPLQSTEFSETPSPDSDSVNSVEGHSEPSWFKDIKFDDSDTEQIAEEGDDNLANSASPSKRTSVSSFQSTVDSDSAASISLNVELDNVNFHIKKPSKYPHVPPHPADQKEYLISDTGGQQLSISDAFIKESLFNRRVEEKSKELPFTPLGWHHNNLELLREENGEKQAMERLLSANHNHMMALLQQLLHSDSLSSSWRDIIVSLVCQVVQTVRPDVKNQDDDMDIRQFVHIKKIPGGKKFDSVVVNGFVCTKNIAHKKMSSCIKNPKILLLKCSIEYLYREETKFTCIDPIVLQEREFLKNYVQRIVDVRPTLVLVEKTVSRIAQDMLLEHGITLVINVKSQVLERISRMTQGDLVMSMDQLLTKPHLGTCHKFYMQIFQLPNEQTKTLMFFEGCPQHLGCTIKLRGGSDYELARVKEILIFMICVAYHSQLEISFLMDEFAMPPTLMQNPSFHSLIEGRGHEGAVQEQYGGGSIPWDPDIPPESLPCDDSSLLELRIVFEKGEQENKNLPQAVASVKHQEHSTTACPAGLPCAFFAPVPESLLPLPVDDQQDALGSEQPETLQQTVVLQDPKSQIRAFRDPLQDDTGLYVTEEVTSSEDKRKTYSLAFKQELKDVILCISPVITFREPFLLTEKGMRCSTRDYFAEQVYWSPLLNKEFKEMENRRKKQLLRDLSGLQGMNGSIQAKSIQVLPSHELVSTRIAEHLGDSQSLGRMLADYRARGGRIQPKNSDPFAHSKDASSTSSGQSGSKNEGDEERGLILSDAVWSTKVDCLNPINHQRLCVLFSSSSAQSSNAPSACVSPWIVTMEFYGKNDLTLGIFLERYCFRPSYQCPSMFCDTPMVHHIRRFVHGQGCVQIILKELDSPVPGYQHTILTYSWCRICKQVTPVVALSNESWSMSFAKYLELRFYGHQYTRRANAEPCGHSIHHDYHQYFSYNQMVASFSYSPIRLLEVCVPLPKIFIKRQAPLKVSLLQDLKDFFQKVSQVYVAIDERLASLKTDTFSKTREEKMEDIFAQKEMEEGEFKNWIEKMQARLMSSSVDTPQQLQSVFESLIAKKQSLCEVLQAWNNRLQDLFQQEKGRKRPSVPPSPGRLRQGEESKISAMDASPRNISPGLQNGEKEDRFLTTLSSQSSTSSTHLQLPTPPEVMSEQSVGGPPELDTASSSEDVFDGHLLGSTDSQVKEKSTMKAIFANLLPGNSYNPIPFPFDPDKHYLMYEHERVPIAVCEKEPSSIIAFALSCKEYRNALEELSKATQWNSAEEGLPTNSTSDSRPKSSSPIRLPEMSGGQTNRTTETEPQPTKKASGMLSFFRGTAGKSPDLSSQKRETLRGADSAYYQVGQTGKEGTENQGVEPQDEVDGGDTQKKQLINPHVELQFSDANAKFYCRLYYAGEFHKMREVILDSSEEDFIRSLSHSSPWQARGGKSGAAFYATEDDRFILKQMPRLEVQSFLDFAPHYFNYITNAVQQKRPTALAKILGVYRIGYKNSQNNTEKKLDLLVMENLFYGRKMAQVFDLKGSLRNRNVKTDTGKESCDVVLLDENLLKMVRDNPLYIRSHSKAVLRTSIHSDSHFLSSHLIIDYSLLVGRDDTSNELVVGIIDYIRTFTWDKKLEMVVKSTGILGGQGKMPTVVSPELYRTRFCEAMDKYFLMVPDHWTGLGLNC
row,Binder,phage ELISA signal ratio
1,YALPYEWMWMTDLIQE,3.03

# Target: PLEK2 123-229 DEP (domain begin residue: 123, domain end residue: 229)
# Experiment: as above
# Summary of the method: as §1
row,Binder,phage ELISA signal ratio
1,PDFWWQQQMADIMQWR,21.4
2,YLTWWYDPDHPDWATV,6.35
3,EFEMDFWEMWNAWLSQ,14.9
4,WNWENVWWLDQTHPLW,10.1
5,WNWENVWGLDQTHPLW,3.15
6,EIEPWWWDPHHENWAM,7.12

# Target: PHF19 190-255 PHD (domain begin residue: 190, domain end residue: 255), Q5T6S3
# Experiment: as above
# Summary of the method: as §1
row,Binder,phage ELISA signal ratio
1,MEAPHWVWPPDGYALR,6.23
2,KLEMYQGTIPYGNYWP,6.64
3,TPGDLIDFSTLTFYYV,7.11

# Target: T2, PLEK 120-231 DEP (domain begin residue: …
# Experiment: as above
# Summary of the method: as §1
row,Binder,phage ELISA signal ratio
1,WFDEGMWEVINQYNSL,21.9
2,FDQLMHEAYTQWQSQQ,31.5
3,LQTYDWWADVMDHVLN,4.42
4,RPDIMERLQQLMVWHG,4.13

# Target: T3, PDCD6IP 3-392 BRO1 (domain begin …
# Experiment: as above
# Summary of the method: as §1
row,Binder,phage ELISA signal ratio
1,DVAWHVPWEQYFEQET,16.8
2,WEEDFWTGLHFLNNAE,25.5
3,FDAYWQDLYMMDLDSF,19.8
4,WDYMSEEESIRYLIEW,27.3
